A selection: hits, their analogues and other compounds. The true share with any hit is near 3.9%.
PLK1 PBD block: inhibitors of human PLK1 polo-box domain binding. Potency, µM, for the others: max response, negative = inhibition, usual class: inhibitors. 360,000 compounds, 2.8% hits. Plk1 PBD binding of FITC phosphopeptide, fluorescence polarization. P53350; note: series mostly up to about 57 µM; % is set by controls: 0 for no effect and ±100 for the full control effect; nearly all actives have a fitted effect of over 65% in size
VDR inhibitor: vitamin D3 receptor (human) inhibition; Potency, µM, without a hit: max response, negative = inhibition, usual class: inhibitors; 400,000 compounds, 0.93% hits; VDR-SRC2-3 peptide fluorescence polarization, 2 h; note: % is set by controls: 0 for no effect and ±100 for the full control effect
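Inhibition of the VDR/SRC2-3 peptide interaction is quantified by fluorescence polarization. Compounds (23 nl, pintool) incubate with the reagents for 2 hours at ambient room temperature.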
BRCA1 expr act: BRCA1 expression activation | MCF7-BRCA1-FFLuc reporter, luminescence, 48 h; response scale: scaled: vehicle 0%, 10 µM genistein 100% | Potency, µM (doses to about 46.1 µM), without a hit: at the top dose activation, most hits filed as activators | 380,000 compounds, 1.1% hits; note: nearly all actives have a fitted effect of over 80% in size
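MCF7-BRCA1-FFLuc, 2000 cells/well; 2 h attach, 37 °C/5% CO2; compound 48 h; luciferase substrate 15 min; luminescence end-point. Norm. to genistein 10 microM max activation and DMSO; concentration-response curves fitted.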
Tb PFK inh: blocks T. brucei phosphofructokinase; O15648; T. brucei PFK, ADP-Glo luminescence; Potency, µM (highest dose often 57.5 µM), inactives show top-dose activity, negative = inhibition, actives largely listed as inhibitors; 330,000 compounds, 0.17% hits;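 note: 0% = uninhibited 1x PFK enzyme wells and -100% = no-enzyme wells; nearly all actives have a fitted effect of over 60% in size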
Target sequence (O15648 whole entry, looked up): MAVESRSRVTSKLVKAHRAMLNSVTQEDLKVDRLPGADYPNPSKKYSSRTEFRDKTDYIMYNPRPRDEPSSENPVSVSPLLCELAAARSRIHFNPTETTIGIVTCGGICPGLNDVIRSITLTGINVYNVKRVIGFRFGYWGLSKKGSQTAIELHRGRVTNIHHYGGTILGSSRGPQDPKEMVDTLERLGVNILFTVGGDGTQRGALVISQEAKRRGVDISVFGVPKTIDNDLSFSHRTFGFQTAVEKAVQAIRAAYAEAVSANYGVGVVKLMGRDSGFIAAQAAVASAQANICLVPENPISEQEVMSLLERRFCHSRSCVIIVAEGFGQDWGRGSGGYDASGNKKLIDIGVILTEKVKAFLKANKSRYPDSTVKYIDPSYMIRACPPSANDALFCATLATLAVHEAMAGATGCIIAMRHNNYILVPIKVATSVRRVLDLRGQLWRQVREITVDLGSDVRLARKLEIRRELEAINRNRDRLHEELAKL
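ADP-Glo luminescence quantified ADP after 45 min at room temperature, with 1.25 nM T. brucei PFK, 0.1 mM ATP and 0.5 mM fructose-6-phosphate in pH 8.0 TEA buffer. qHTS titrations up to 57 µM; curves classified by quality.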
Starred values were filed as active, the others as inactive; ? = inconclusive; / = not tested or not shown; ! = not confirmed by another sample. Calls come from the whole dose curve; as a rule, active = well fitted curve in the direction sought with a large enough effect; inconclusive = small, poorly fitted or top-dose-only effect, or another doubt; inactive = no such curve, though single readings can be large; an effect the other way counts as inactive or inconclusive. Potency is the fitted concentration of half-maximal effect.

SMILES	PLK1 PBD block	VDR inhibitor	BRCA1 expr act	Tb PFK inh
COc1cccc(-n2nc(C#N)c(Cl)cc2=O)c1	?	32µM*	-89%	-6%
c1ccc(CCn2nnc3ccccc32)cc1	21µM*	-23%	13µM*	-4%
CCCCCCCCN1[C@@H](CC(=O)O)c2cc(C(F)(F)F)ccc2S1(=O)=O	-20%	-17%	1%	/
COC(=O)/C=C1/SC(=NC(=O)c2ccc(Cl)cc2)NC1=O	34µM*	?	-3%	/
COc1cc(/C=C2/SC(=S)N(Cc3ccccc3)C2=O)ccc1OS(C)(=O)=O	-17%	-5%	-4%	0%
Cc1nc(NC(=O)CSc2nnc(C3CC3)n2N)c(Cl)cc1Cl	-1%	8%	-30%	-1%
Cc1ccc2nc(COc3ccccc3NC(=O)C(C)(C)C)cc(=O)n2c1	/	-8%	/	/
Nc1c(C(=O)Nc2ccccc2)sc2nc(N3CCOCC3)c3c(c12)CCCC3	?	/	13µM*	/
CC(=O)c1cccc(S(=O)(=O)NC2CCSc3ccccc32)c1 (centres undefined)	27µM*	-10%	-3%	-1%
Cc1n[nH]c(=S)n1/N=C/c1ccc(OCc2ccc(Cl)cc2Cl)cc1	-1%	12%	?	0%
C/C=C\C=C/C(=O)Nc1cccc(C2=NOC3(C2)C[C@@H](C(N)=O)N(C(=O)COc2ccc(Cl)cc2)C3)c1 (some centres undefined)	?	?	-5%	-14%
CC(C)c1ccc(NC(=O)C2CCN(c3ncnc4c3nc3n4CCCCC3)CC2)cc1	30µM*	-21%	-7%	-1%
CCOC(=O)C1C(=O)N(C(=O)c2cncc(Br)c2)CC1c1ccccc1 (centres undefined)	3µM*	?	17%	3%
CCc1cc2c(SCC(=O)N3CC(=O)Nc4ccccc43)ncnc2s1	27µM*	?	-23%	0%
O=C(Cc1ccc([N+](=O)[O-])cc1)c1ccc(O)cc1O	-9%	-21%	10µM*	4%
CCOc1ccc(C2CC(c3ccccc3C)n3nc(N)nc3N2)cc1 (centres undefined)	21µM*	?	-1%	2%
CC(C)c1ccc(N2C=Nc3ccc(C(C)C)cc3C2)cc1	-5%	?	-1%	1%
COc1ccc(/C(N)=N/OC(=O)c2ccc3c(c2)OCO3)cc1	-2%	-3%	3.2µM*	2%
N#CC(C#N)=C(N)/C(C#N)=C/c1ccc2[nH]ccc2c1	/	50µM*!	/	/
Cn1c(=O)c(-c2cccs2)nc2cnc(N3CCOCC3)nc21	/	6%	/	/
Cc1ccc(Nc2nc(N)c([N+](=O)[O-])c(NCc3ccccc3)n2)cc1	-14%	0%	-58%	-1%
CCN(C(=O)Cn1cc(S(=O)(=O)Cc2ccccc2Cl)c2ccccc21)c1ccccc1	/	17%	/	/
CCNC(=O)NC(=O)CSc1ccc2ccccc2c1	27µM*	?	3%	-2%
Cc1ccc(S(=O)(=O)N(CC(=O)Nc2ccccc2C(=O)O)c2ccccc2C)cc1	-6%	-11%	3%	-2%
Cc1ccc(NC2Sc3ccccc3NC2=O)cc1 (centres undefined)	9.5µM*	11µM*	-37%	?
SMILES	PLK1 PBD block	VDR inhibitor	BRCA1 expr act	Tb PFK inh
O=C(c1ccc(CSc2ccc(Cl)cc2)cc1)N1CCCC1	-3%	10%	10µM*	1%
O=C1Nc2ccccc2C1=Nc1ccc(S(=O)(=O)Nc2nccs2)cc1	27µM*	-14%	-34%	-1%
O=C(NC1(C(F)(F)F)N=C(c2ccccc2)N(Cc2ccccc2)C1=O)c1ccc(F)cc1 (centres undefined)	/	-6%	-18%	/
CCCCNC(=O)Cn1c(SCc2cccc(F)c2)nc2ccncc21	/	-6%	22%	/
Cc1ccc(-n2c(=O)c3sc4ccccc4c3n(C)c2=O)cc1F	/	-6%	5%	/
CCOCCCn1c(SCC(=O)NCc2ccccc2)nc2c(sc3ccccc32)c1=O	/	6%	-4%	/
COc1cc2oc(=O)cc(-c3cccc(-c4ccc(C(C)=O)cc4)c3)c2c(OC)c1OC	/	-19%	/	/
COC(=O)C1CCN(C2=C(NS(=O)(=O)c3ccc(Cl)cc3)C(=O)c3ccccc3C2=O)CC1	21µM*	-20%	-19%	-7%
O=C1/C(=C/c2cccnc2)Oc2cc(OS(=O)(=O)c3ccccc3)ccc21	-21%	50µM*	31%	-1%
Cc1ccc(NC(=O)CCC(=O)c2cccs2)c(Br)c1	5%	-12%	6.3µM*	-7%
CCCn1c(SCC(=O)Nc2cc(C)on2)n[nH]c1=O	-2%	-5%	-3%	3%
COc1ccccc1CCNC(=O)Cn1ccc2cc(S(=O)(=O)N3CCCC3)ccc21	?	-13%	4%	0%
c1ccc2c(c1)ncn2Cc1nnc2sc(-c3ccncc3)nn12	12µM*	-13%	9%	-4%
N#Cc1c(NC(=O)CSc2nc(-c3ccco3)cc(C(F)(F)F)n2)sc2c1CCCC2	21µM*	-23%	-11%	-3%
CC[C@H](C)[C@H](NC(=O)[C@@H](NC(=O)CNC(=O)[C@@H](N)CC(C)C)[C@@H](C)O)C(=O)N1CCC[C@H]1C(=O)NCC(=O)O	/	9%	/	/
CCOc1cc(/C=N\NC(=O)OC)ccc1OC(=O)c1ccco1	4%	15%	4%	-4%
COc1ccc(-n2cccc2C=O)cc1	-8%	-15%	17%	-1%
COC(=O)[C@@]1(C)[C@H]2C(=O)N(Cc3ccccc3)C(=O)[C@H]2[C@H]2CN=C(SCC(=O)c3ccccc3)N21	?	20µM*	5%	-1%
Cc1ccc(C(=O)CN2C(=O)NC3(CCCCCC3)C2=O)c(C)c1	3%	-19%	6.3µM*	-3%
COc1ccccc1N1CCN(C(=O)c2ccc(C(C)(C)C)cc2)CC1	2.7µM*	?	-18%	-9%
CC1(C(=O)NS(=O)(=O)c2ccc3ccccc3c2)CCN1C(=O)Cc1ccc(-c2ccccc2)cc1 (centres undefined)	42µM*	/	35%	/
COc1ccc(-n2nc3ccc(NC(=O)c4cc5ccccc5o4)cc3n2)cc1Cl	/	-2%	/	/
O=C(Nc1ccc(Br)cc1F)C(NS(=O)(=O)c1cccc2nsnc12)c1ccccc1 (centres undefined)	/	-19%	/	/
CC(=O)Nc1nonc1-c1nnc(SCc2ccc(F)cc2Cl)n1C	/	6%	/	/
CN(N=O)c1ccc(/C=C/c2ccccc2)cc1	/	/	5.6µM*	/
SMILES	PLK1 PBD block	VDR inhibitor	BRCA1 expr act	Tb PFK inh
O=C(CCN1C(=O)C2C3C=CC(C3)C2C1=O)Nc1nccs1 (centres undefined)	30µM*	-3%	0%	2%
C=C(C[C@]1(C(=O)OC)CC2(CC=C(C)C)C(=O)C(C(=O)CC(C)C)=C(O)C(CC=C(C)C)(C1)C2=O)C(=O)OC (some centres undefined)	/	-2%	/	/
Cc1ccc(N2CC(C(=O)NCCS(=O)(=O)N3CCN(c4ccccc4F)CC3)CC2=O)cc1 (centres undefined)	11µM*	?	-6%	0%
O=C(Nc1ccccc1Cl)C1(c2ccccc2)CC1(Cl)Cl (centres undefined)	4%	-16%	-32%	-3%
COc1cc(O)cc(OC)c1OC	/	45µM*	/	/
c1ccc(OCc2nn3c(Cn4cnc5ccccc54)nnc3s2)cc1	24µM*	?	-51%	-2%
O=C(NC(Sc1ccc(Cl)cc1)C(=O)O)c1ccccc1 (centres undefined)	13µM*	/	1%	/
COc1ccc(NC(=S)NC(NC(C)=O)C(Cl)(Cl)Cl)c([N+](=O)[O-])c1 (centres undefined)	24µM*	-13%	-27%	-7%

From PubChem
